Experiment [1] is described as follows: Validation of Assay for Modulators of Lamin A Splicing (AID 1459; active = well fitted curve in the direction sought with a large enough effect in the signal ratio; the % refers to the signal ratio;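 also: cells exposed to compound for two days before reading; 0% is about no effect; ratio rise marks activators and ratio drop marks inhibitors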). A digest of the protocol:
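HeLa S3 lamin A-EGFP/DsRed2 stable clone, 600 cells/well, Opti-MEM 2% FBS; compounds by pin tool; 48 hrs, 37 °C/5% CO2; Acumen 488 nm scan, objects 10-100 um; GFP/RFP intensity ratio.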

For experiment [2], the target named is DNA repair nuclease/redox regulator APEX1 (Homo sapiens) (UniProt P27695). As to the kind of experiment: qHTS Validation Assay for Inhibitors of the Human Apurinic/apyrimidinic Endonuclease 1 (APE1) (AID 1705;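 also: TAMRA fluorescence gain over two minutes as APE1 cuts a quenched THF abasic duplex; series mostly up to about 57 µM; % is scaled to controls: 0 for no effect and ±100 for the full control effect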). A digest of the protocol:
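qHTS, 1536-well. APE1 + cpd 15 min RT → 50 nM TAMRA/BHQ-2 THF-abasic dsDNA substrate → kinetic fluorescence, 3 reads/60 s; delta(read3−read1) = reaction progress. No-enzyme buffer = negative control.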

Experiment [3] can be described thus: Counterscreen for APE1 Inhibitors: Fluorescent Dye Displacement Validation Assay (AID 1707).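 Also: plate controls were ThO with dsDNA and no compound for no effect and ThO without dsDNA for full effect.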 A digest of the protocol:
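Loss of Thiazole Orange fluorescence marks promiscuous DNA binders. The dye (250 nM) is mixed with 50 nM abasic-site dsDNA in pH7.5 Tris buffer containing MgCl2, then compounds are added and emission is read once.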
In general terms: A counterscreen serves to expose hits that act by an unwanted route or on another target.

Experiment [4] is described as follows: qHTS for differential inhibitors of proliferation of Plasmodium falciparum line GB4 (AID 1816).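 Also: parasite growth measured after 72 h incubation.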 Also: potency is read from the fitted curve at half-maximal effect. The settings on record: Potency: Plasmodium falciparum GB4 proliferation inhibition. Background: qHTS replaces the single test concentration by a dilution series.
Experiment [5] can be described thus: qHTS for differential inhibitors of proliferation of Plasmodium falciparum line 3D7 (AID 1876).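 Also: parasite growth measured after three days of culture; 0% = vehicle wells and -100% = reference inhibitor wells.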
A short description of experiment [6]: qHTS for differential inhibitors of proliferation of Plasmodium falciparum line D10 (AID 1877).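 Also: parasites grown with compound for 72 h before DNA staining; plate controls were vehicle wells for no effect and reference inhibitor wells for full effect.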
The nature of experiment [7]: qHTS for differential inhibitors of proliferation of Plasmodium falciparum line Dd2 (AID 1882).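 Also: series mostly up to about 29 µM; compound exposure of 72 h on infected erythrocytes; plate controls were DMSO vehicle for no effect and 0.29 µM artemisinin for full effect; nearly all actives have a fitted effect of over 65% in size.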 The settings on record: Potency: Plasmodium falciparum Dd2 proliferation inhibition. A digest of the protocol: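 RBC culture, 0.3% parasitemia / 2.5% Hct final; cpd added by pin tool in DMSO; 72 h, 37 C, 5% CO2; lysis buffer + SYBR Green I, o/n RT dark; FI 485/535; norm. to artemisinin 0.29 uM and DMSO.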

Experiment [8] is described as follows: qHTS for differential inhibitors of proliferation of Plasmodium falciparum line HB3 (AID 1886).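 Also: parasites grown with compound for 72 h before SYBR Green readout.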 Also: potency is read from the fitted curve at half-maximal effect. The settings on record: Potency: Plasmodium falciparum HB3 proliferation inhibition.
In experiment [9] the target is Ferritin light chain (Equus caballus) (UniProt P02791). As to the kind of experiment: qHTS Validation Assay for Identification of Novel General Anesthetics (AID 2323). Also: series mostly up to about 77 µM; % is scaled to controls: 0 for no effect and ±100 for the full control effect. The essentials:
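Fluorescence at 535 nm (excitation 380 nm) reported loss of 1-AMA binding to horse-spleen apoferritin (10 uM) in PBS with 50% saturated 1-aminoanthracene, after 10 min room-temperature incubation with compound; values from Hill fits of normalized response.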

Experiment [10] deals with ATP-dependent DNA helicase Q1 (Homo sapiens) (UniProt P46063). As to the kind of experiment: qHTS Validation Assay for Inhibitors of RecQ-Like Dna Helicase 1 (RECQ1) (AID 2353).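 Also: plate controls were DMSO vehicle for no effect and enzyme-free control for full effect.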 A digest of the protocol:
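RECQ1T1 50 nM; forked duplex (20 bp + 30-nt ss tails) 200 nM, ATP 2 mM final; pH 8.0, 2 mM MgCl2, 2.5 ug/ml poly(dI-dC); 15 min compound preincubation; discontinuous kinetic read over 2 h at RT.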

Experiment [11] in a line: Validation screen for small molecules that induce DNA re-replication in MCF 10A normal breast cells (AID 463097). Also: 0% is about no effect; nearly all actives have a fitted effect of over 60% in size. The essentials: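 Image-based qHTS: normal breast cells are incubated with compound for 48 hr, stained with Hoechst, and scanned for total nuclear fluorescence. Compounds raising the fraction of nuclei with elevated DNA content count as re-replication inducers.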

Experiment [12] in a line: Quantitative high throughput screen for delayed death inhibitors of the malarial parasite plastid, 96 hour incubation (AID 488745).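 Also: luciferase-expressing P. falciparum in erythrocytes at 2% hematocrit and 0.1% parasitemia; series mostly up to about 29 µM; % is scaled to controls: 0 for no effect and ±100 for the full control effect; nearly all actives have a fitted effect of over 70% in size.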 A digest of the protocol: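 Luciferase-expressing P. falciparum, infected RBCs 2% Hct/0.1% parasitemia (final); 96 h cpd exposure, 37 C, 5% CO2; RPMI 1640 + 0.5% Albumax, bicarbonate, gentamycin. Readout: luminescence loss = growth inhibition.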

Experiment [13] in a line: Quantitative high throughput screen for delayed death inhibitors of the malarial parasite plastid, 48 hour incubation (AID 488752). Also: % is scaled to controls: 0 for no effect and ±100 for the full control effect; nearly all actives have a fitted effect of over 65% in size. The essentials:
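Luciferase-expressing P. falciparum in RBCs, 2% Hct, 0.1% parasitemia final; RPMI 1640 + 0.5% Albumax; 48 h, 37 C, 5% CO2; luminescence readout, signal drop = growth inhibition.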

The target of experiment [14] is M-phase phosphoprotein 8 (Homo sapiens) (UniProt Q99549). As to the kind of experiment: qHTS Validation Assay for Inhibitors for MPP8 Chromodomain Interactions with Methylated Histone Tails (AID 488949).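 Also: 50 nM MPP8 with 50 nM peptide preformed then compounds added for 30 min; AlphaScreen signal from MPP8 chromodomain bound to biotinylated H3K9me3 peptide; top concentration of the series differs between compounds; % is scaled to controls: 0 for no effect and ±100 for the full control effect; nearly all actives have a fitted effect of over 55% in size.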 The essentials:
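50 nM MPP8 + 50 nM b-H3K9me3 peptide, PBS pH 7.4/0.01% Tween-20, 30 min RT; + cpd 30 min RT; + AlphaScreen donor/Ni-chelate acceptor beads 10 ug/mL final, 30 min dark; luminescence read.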

Experiment [15] deals with Transient receptor potential cation channel subfamily V member 1 (Homo sapiens) (UniProt Q8NER1). As to the kind of experiment: HTS Assay for Compounds that Act as Enhancers of the Vanilloid Receptor 1 (AID 488979). Also: 0% is about no effect. The essentials: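 TRPV1-expressing cells loaded with Fluo-8 calcium dye; compounds added and calcium influx read kinetically for 3 min (agonist phase), then capsaicin at EC20 added and read 2 min more for enhancement. Fluorescence ex 480/em 520 nm.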
Sequence of Transient receptor potential cation channel subfamily V member 1 (Homo sapiens) (Q8NER1 whole entry, looked up): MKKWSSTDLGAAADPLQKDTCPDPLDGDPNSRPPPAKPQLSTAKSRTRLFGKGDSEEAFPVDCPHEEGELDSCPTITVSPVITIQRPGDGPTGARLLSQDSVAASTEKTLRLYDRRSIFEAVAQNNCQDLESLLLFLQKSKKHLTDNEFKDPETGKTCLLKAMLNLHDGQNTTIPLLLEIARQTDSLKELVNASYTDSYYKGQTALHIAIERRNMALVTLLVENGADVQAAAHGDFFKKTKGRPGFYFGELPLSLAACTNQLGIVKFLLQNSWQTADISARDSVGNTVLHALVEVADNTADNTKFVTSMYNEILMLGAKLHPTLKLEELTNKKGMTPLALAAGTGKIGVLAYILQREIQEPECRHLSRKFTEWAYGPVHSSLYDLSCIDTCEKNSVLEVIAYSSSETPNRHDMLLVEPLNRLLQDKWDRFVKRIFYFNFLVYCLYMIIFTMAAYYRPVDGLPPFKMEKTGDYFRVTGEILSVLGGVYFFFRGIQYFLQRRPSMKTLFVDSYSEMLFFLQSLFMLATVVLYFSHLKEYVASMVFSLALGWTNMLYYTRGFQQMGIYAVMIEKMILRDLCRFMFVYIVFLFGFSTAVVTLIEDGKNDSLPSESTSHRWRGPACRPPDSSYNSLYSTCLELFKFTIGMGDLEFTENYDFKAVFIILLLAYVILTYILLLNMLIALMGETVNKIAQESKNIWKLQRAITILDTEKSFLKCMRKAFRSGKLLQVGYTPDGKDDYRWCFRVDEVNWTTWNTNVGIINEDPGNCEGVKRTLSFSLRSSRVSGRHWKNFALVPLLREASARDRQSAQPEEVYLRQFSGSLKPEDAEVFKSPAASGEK

Experiment [16] deals with Thyrotropin receptor (Homo sapiens) (UniProt P16473). As to the kind of experiment: qHTS Assay for Antagonists of the Thyroid Stimulating Hormone Receptor (AID 488980). Also: series mostly up to about 58 µM; 0% is about no effect. A digest of the protocol:
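Readout is cAMP by HTRF competition between cellular cAMP and cAMP-d2 for a cryptate-labelled antibody. Antagonism was assessed in TSHR-transfected HEK293 cells stimulated with 4 nM TSH (EC80, final) in the presence of RO 20-1724.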

Experiment [17] addresses Thyrotropin-releasing hormone receptor (Homo sapiens) (UniProt P34981). Kind of experiment: qHTS for Small Molecule Agonists and Allosteric Enhancers of Human TRH Receptor: Validation Screen for Agonists (AID 493127;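 active = calcium activation more than 3 SD above the typical response in the agonist read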;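 also: intracellular calcium rise by fluo-8 fluorescence before TRH EC20 addition; 0% is about no effect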). The settings on record: TRH receptor agonist cell assay; at 2 µM; active compounds read high. The essentials:
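Read-out: intracellular calcium release measured kinetically by FDSS (fluo-8, ex 480/em 530 nm), 1 reading/s after a 10-cycle baseline. TRHR cells, 2000/well, cultured 18 h at 33.5C, dye-loaded at room temp. Compound-evoked positive calcium signal flags agonists.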

Experiment [18] addresses Galactokinase (Homo sapiens) (UniProt P51570). Kind of experiment: qHTS Validation Assay for Inhibitors of Human Galactokinase (GALK) (AID 493189). Also: 0% is about no effect. A digest of the protocol: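 5 nM GALK / 100 uM galactose / 35 uM ATP, 20 mM HEPES pH8.0, 5 mM MgCl2, 60 mM NaCl, 1 mM DTT, 0.01% BSA (final). RT 1 h; Kinase-Glo Plus luminescence.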
Experiment [19] in a line: Validation screen for small molecules that induce DNA re-replication in SW480 colon adenocarcinoma cells (AID 504364). Also: 0% is about no effect. A digest of the protocol: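 Read-out: total Hoechst intensity of nuclei by fluorescence scanning imager; hits raise the fraction of nuclei with elevated DNA content. Cells received compound for 48 hr at 37 C before a 40 min stain.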
For experiment [20], the target named is Voltage-gated inwardly rectifying potassium channel KCNH2 (Homo sapiens) (UniProt Q12809). Kind of experiment: qHTS Assay for Small Molecule Inhibitors of the Human hERG Channel Activity (AID 588834).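 Also: top concentration of the series differs between compounds; % is scaled to controls: 0 for no effect and ±100 for the full control effect; lower thallium flux fluorescence means stronger hERG block; nearly all actives have a fitted effect of over 50% in size.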 A digest of the protocol: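 Step 1: BacMam hERG transduction of U2OS, 4 hrs RT. Step 2: overnight 37 °C, plate 2000 cells/well, 4 hr. Step 3: FluxOR load, compound 10 min, stimulate, read fluorescence.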
Sequence of Voltage-gated inwardly rectifying potassium channel KCNH2 (Homo sapiens) (Q12809 whole entry, looked up): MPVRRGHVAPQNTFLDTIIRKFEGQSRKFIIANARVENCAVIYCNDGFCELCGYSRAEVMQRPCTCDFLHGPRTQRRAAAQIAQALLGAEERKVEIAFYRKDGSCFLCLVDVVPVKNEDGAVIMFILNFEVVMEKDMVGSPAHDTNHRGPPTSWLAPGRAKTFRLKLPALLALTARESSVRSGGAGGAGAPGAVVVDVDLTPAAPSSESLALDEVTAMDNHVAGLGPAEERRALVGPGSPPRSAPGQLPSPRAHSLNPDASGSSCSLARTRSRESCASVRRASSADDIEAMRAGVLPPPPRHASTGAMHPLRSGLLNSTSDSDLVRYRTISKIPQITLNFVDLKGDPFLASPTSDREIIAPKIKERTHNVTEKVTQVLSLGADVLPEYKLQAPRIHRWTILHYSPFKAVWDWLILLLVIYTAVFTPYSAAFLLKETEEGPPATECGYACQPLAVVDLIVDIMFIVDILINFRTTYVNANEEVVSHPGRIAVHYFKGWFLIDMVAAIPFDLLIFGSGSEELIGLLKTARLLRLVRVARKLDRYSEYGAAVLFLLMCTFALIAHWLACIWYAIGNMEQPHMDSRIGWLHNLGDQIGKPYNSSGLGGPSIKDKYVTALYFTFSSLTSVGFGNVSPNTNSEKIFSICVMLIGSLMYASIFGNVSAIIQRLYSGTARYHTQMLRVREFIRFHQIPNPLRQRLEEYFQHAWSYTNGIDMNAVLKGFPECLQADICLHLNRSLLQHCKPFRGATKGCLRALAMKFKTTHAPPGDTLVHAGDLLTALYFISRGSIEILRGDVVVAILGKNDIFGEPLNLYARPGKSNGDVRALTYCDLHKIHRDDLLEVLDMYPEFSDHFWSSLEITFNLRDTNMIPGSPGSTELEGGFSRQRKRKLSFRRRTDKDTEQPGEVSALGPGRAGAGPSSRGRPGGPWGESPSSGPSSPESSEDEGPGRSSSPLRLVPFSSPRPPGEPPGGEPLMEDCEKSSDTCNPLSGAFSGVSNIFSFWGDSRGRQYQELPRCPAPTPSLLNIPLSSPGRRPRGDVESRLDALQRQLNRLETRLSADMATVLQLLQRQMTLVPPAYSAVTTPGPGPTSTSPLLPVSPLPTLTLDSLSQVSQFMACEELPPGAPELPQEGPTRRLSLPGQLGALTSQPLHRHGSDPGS

In experiment [21] the target is Endonuclease 4 (Escherichia coli (strain K12)) (UniProt P0A6C1). Kind of experiment: Counterscreen for APE1 Inhibitors: qHTS Validation Assay for Inhibitors of Endonuclease IV (AID 1708). Also: % is scaled to controls: 0 for no effect and ±100 for the full control effect. The essentials:
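Measured as reaction progress, the fluorescence gain between first and third kinetic reads after adding 50 nM TAMRA/BHQ-2 THF duplex to 2 nM enzyme preincubated 15 min with compound; 2 mM MgCl2, pH 7.5.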

A short description of experiment [22]: qHTS for differential inhibitors of proliferation of Plasmodium falciparum line W2 (AID 1883).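 Also: potency is read from the fitted curve at half-maximal effect; parasites grown with compound for 72 h before lysis and staining.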 The conditions noted are these: Potency: Plasmodium falciparum W2 proliferation inhibition.
Experiment [23] is described as follows: qHTS Assay for Modulators of Human Peripheral Myelin Protein 22 (PMP22) Expression/Activity (AID 1967; active = well fitted curve in the direction sought with a large enough effect in the signal ratio; the % refers to the signal ratio;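 also: 0% = untreated cells and 100% end not stated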). A digest of the protocol: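 Luminescence ratio of Pmp22 promoter-driven green luciferase to EF-alpha-driven red luciferase, in engineered mouse MSC80 Schwann cells, served as read-out. Compounds were incubated 24h; untreated cells defined 0% Activity; curves were classified by r2, magnitude and activity.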

Experiment [24] concerns the target Calcium and integrin-binding protein 1 (Homo sapiens) (UniProt Q99828). Kind of experiment: Confirmatory qHTS for Identification of Calcium Integrin Binding Protein 1 (CIB1) Competitor (AID 1508617). Also: % is scaled to controls: 0 for no effect and ±100 for the full control effect; nearly all actives have a fitted effect of over 65% in size. The essentials:
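Binding competition between test compounds and fluorescent alphaIIb peptide for 1 uM CIB1-GST is monitored by FP at 480/540 nm. Final compound range is up to 114 uM; unlabeled peptide serves as reference competitor.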

A number with no mark means an inactive call. Results filed as inconclusive are left out. The source made the active and inactive calls. Unless noted, calls follow the shape of the dose curve; as a rule, active = well fitted curve in the direction sought with a large enough effect; inconclusive = small, poorly fitted or top-dose-only effect, or another doubt; inactive = no such curve, though single readings can be large; an effect the other way counts as inactive or inconclusive.

Sequence of Thyrotropin-releasing hormone receptor (Homo sapiens) (P34981 whole entry, looked up): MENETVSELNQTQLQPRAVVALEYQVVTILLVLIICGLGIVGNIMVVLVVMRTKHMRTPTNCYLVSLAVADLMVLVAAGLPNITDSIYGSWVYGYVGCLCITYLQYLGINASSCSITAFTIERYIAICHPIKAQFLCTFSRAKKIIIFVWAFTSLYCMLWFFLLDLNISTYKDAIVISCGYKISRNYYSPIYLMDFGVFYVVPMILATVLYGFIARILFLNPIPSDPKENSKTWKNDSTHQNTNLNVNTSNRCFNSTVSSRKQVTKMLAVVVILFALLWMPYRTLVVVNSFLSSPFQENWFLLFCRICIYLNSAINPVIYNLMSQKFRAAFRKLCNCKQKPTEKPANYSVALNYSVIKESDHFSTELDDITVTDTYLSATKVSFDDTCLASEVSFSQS
Sequence of DNA repair nuclease/redox regulator APEX1 (Homo sapiens) (P27695 whole entry, looked up): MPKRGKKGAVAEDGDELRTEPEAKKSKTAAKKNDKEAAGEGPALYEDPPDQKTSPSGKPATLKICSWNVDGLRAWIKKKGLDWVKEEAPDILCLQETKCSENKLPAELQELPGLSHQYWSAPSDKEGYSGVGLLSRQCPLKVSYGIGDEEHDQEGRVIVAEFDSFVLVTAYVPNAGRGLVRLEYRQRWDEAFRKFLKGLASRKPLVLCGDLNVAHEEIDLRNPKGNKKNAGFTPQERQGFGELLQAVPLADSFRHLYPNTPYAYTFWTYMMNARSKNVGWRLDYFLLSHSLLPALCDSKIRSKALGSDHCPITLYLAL
Sequence of Ferritin light chain (Equus caballus) (P02791 2-175 limits assumed): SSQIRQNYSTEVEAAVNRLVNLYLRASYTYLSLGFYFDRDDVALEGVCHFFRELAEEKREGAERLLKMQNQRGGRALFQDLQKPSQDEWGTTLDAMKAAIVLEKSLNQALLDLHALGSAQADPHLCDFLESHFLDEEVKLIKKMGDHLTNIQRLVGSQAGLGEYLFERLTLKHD
Sequence of M-phase phosphoprotein 8 (Homo sapiens) (Q99549 whole entry, looked up): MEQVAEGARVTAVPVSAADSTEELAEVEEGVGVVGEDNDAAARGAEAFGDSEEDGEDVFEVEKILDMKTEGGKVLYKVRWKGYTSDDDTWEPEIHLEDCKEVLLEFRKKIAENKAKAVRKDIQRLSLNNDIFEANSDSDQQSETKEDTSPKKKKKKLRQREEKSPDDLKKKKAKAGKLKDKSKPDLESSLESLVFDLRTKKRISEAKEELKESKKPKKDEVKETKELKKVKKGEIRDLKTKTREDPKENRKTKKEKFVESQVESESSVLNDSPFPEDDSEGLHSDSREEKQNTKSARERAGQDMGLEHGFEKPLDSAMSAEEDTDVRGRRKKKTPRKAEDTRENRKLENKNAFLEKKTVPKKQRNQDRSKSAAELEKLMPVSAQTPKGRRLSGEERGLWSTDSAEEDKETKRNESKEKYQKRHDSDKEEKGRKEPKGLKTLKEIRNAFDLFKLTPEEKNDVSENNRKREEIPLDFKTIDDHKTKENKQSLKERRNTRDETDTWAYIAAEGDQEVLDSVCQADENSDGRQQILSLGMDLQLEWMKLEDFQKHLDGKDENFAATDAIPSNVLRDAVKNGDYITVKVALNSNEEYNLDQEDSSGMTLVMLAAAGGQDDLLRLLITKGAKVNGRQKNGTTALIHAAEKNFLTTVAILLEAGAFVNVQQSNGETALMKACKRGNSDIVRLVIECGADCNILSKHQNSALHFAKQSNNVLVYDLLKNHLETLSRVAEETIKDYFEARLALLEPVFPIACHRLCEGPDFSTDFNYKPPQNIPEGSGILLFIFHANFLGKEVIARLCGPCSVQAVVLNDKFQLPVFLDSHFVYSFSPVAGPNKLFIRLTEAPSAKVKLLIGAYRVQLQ
Sequence of Galactokinase (Homo sapiens) (P51570 whole entry, looked up): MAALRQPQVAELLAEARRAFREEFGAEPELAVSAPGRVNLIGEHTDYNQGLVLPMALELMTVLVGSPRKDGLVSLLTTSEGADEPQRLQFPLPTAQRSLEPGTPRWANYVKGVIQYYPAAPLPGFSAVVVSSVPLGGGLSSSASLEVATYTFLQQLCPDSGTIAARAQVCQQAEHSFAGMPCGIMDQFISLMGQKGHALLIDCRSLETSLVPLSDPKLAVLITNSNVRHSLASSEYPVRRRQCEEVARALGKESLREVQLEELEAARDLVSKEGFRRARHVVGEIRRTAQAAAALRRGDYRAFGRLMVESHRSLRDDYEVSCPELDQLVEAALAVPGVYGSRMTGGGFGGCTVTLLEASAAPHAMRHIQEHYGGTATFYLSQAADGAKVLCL
Sequence of ATP-dependent DNA helicase Q1 (Homo sapiens) (P46063 whole entry, looked up): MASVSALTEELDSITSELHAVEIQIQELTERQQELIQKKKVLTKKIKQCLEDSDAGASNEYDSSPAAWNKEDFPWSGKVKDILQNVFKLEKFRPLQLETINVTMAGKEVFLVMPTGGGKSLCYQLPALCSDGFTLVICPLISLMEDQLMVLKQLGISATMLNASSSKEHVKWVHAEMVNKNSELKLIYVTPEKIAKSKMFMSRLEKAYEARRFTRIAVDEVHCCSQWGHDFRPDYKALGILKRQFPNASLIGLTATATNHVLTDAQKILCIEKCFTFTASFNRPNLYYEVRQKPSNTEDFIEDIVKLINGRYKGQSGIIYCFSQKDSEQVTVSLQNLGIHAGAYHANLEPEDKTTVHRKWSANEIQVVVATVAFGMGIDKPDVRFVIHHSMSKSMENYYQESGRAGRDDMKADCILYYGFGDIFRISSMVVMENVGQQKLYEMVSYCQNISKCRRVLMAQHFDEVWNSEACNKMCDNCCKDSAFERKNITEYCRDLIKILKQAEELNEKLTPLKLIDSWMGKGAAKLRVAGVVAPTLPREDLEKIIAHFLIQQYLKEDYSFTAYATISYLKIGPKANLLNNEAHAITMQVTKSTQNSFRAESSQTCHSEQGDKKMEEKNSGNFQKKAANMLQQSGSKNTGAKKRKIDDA
Sequence of Calcium and integrin-binding protein 1 (Homo sapiens) (Q99828 whole entry, looked up): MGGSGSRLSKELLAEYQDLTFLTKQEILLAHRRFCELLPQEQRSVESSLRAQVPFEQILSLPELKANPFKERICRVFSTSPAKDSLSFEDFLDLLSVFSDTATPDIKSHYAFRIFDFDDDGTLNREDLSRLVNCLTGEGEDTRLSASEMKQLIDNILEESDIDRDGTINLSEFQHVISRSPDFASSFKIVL

For the molecule `CNC(=O)[C@H]1O[C@@H](n2cnc3c(NCc4ccc(N)cc4)ncnc32)[C@H](O)[C@H]1O`, the molecule was classed as inactive in experiment [1], in [9], in experiment [11], in experiment [15], in [16] and in [18]. In addition, the outcome in [19] was inactive. Moreover, the Potency result in experiment [2], in experiment [3], in experiment [4], in experiment [5], in [6] and in experiment [7] was “inactive” in each case. Moreover, the Potency entry in experiment [8], in experiment [10], in experiment [12], in experiment [13], in experiment [14] and in [20] was “inactive” throughout. Also, the activation in experiment [17] is -0.312%.
For `Nc1ncnc2c1nc(Sc1ccc(Cl)cc1)n2[C@H]1O[C@@H]2COP(=O)(O)O[C@H]2[C@@H]1O`, the call in [1], in [21], in experiment [9], in experiment [11], in [15] and in [16] was inactive. The outcome in experiment [18] and in experiment [19] was inactive. Also, the Potency result in [2], in experiment [3], in [10], in [12], in experiment [13] and in experiment [14] was “inactive” each time. Also, in [20], the Potency result is “inactive”. Further, the results for the Potency in experiment [4], in experiment [22] and in [8] were 7.94 µM (active), 10 µM (active) and 10 µM (active), respectively. The activation in experiment [17] is 1.31%.
For `C[C@H]1CC2[C@@H]3CCC4=CC(=O)C=C[C@]4(C)[C@@]3(Cl)[C@@H](O)C[C@]2(C)[C@@]1(O)C(=O)CO` (stereo not given in full), the outcome in experiment [1], in experiment [21], in experiment [23], in [9], in [11] and in experiment [15] was inactive. The molecule was called inactive in experiment [16], in experiment [18] and in experiment [19]. The Potency entry in experiment [2], in experiment [3], in experiment [5], in experiment [6], in experiment [7] and in experiment [10] was “inactive” in each case. The Potency entry in experiment [12], in experiment [13], in experiment [14] and in experiment [20] was “inactive” throughout. In addition, the activation in experiment [17] is 0.25%.
As to `O=C1CCCC2=C1C(c1cccnc1Br)N=C(Nc1nc3ccccc3o1)N2` (stereo not given), in experiment [24], the Potency entry is “inactive”.

The values are drawn from PubChem BioAssay (NCATS).
